High-throughput results (PubChem BioAssay)
Compounds with a hit are over-represented: about 11% of the library has one in this group of screens.
JMJD2A Tudor = JMJD2A Tudor domain (human) inhibition; O75164; AID 504339; AlphaScreen JMJD2A-Tudor / H3K4me3 peptide binding; Potency, µM (doses to about 114 µM), for the others: at the highest dose activity change, negative = inhibition, usual class: inhibitors; hit rate 4.4% among 390,000; note: potency is the fitted concentration of half-maximal effect; % is set by controls: 0 for no effect and ±100 for the full control effect; nearly all actives have a fitted effect of over 50% in size
L3MBTL1 inh = blocks human L3MBTL1. Q9Y468. AlphaScreen L3MBTL1–H3K9me1 peptide binding. Potency, µM (highest dose often 57.1 µM), without a hit: at the highest dose activity, negative = inhibition, usual class: inhibitors. hit rate 0.66% among 230,000; note: potency is the fitted concentration of half-maximal effect; % is set by controls: 0 for no effect and ±100 for the full control effect; nearly all actives have a fitted effect of over 60% in size
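L3MBTL1 50 nM + b-AHA-H3(1-15)K9me1 75 nM, 30 min RT; compound added, 30 min RT; streptavidin donor/Ni-chelate acceptor beads 10 ug/mL each final, 30 min RT dark; AlphaScreen read.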
PI5P4K alpha inh = inhibitors of human PI5P4K alpha | P48426 | PI5P4Kalpha enzyme, ADP-Glo luminescence, 60 min; active compounds read low | max response, % | hit rate 1.2% among 330,000 | AID 652105; active = max response of -50% or lower; inconclusive = between -30% and -50%; inactive = -30% or higher; note: value at the top dose of about 77 µM; % is set by controls: 0 for no effect and ±100 for the full control effect
Target sequence (P48426 whole entry, looked up): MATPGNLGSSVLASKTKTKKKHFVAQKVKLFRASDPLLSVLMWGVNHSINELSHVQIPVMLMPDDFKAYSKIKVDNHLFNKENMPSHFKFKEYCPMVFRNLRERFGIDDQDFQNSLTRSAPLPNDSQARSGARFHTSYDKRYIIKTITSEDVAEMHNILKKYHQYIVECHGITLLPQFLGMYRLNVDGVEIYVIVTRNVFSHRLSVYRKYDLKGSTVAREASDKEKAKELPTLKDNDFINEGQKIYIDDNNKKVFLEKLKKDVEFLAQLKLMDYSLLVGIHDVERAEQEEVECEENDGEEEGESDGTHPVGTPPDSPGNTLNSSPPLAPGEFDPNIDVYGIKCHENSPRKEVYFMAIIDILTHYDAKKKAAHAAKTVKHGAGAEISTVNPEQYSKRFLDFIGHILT
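PI5P4Kalpha ADP-Glo assay; 5 microM ATP final; 60 min RT reaction; HEPES pH 7.4/EGTA/CHAPS, 5% DMSO; controls lacking substrate or enzyme; luminescent end-point.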
HP1b chromo inh = blocks HP1-beta chromodomain binding to methylated histone tails; hit rate 0.56% among 390,000; Potency, µM (series often up to 114 µM), without a hit: at the top dose activity change, negative = inhibition, most hits filed as inhibitors; P83916; AlphaScreen HP1-beta / biotin-H3K9me3 peptide binding; note: potency is the fitted concentration of half-maximal effect; nearly all actives have a fitted effect of over 70% in size
Target sequence (P83916 whole entry, looked up): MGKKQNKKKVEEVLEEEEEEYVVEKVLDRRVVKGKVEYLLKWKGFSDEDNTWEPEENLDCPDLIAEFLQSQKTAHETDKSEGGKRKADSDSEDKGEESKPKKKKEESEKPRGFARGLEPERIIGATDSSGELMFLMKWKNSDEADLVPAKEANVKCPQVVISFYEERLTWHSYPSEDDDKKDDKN
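Compound inhibition of the preformed complex between 50 nM HP1-beta and 50 nM biotinylated H3K9me3 peptide was read by AlphaScreen. Buffer was PBS pH 7.4 with 0.01% Tween-20. Incubations ran 30 min at room temperature, with 10 ug/mL donor/acceptor beads.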
G9a block = blocks human histone lysine methyltransferase G9a; G9a H3K9 monomethylation, AlphaScreen, 2 h; Potency, µM (series often up to 102 µM), for the others: top-dose activity, negative = inhibition, most hits filed as inhibitors; hit rate 8.8% among 350,000; note: potency is the fitted concentration of half-maximal effect; % is set by controls: 0 for no effect and ±100 for the full control effect; nearly all actives have a fitted effect of over 75% in size
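G9a (20 nM) preincubated 15 min RT with compounds, then 500 nM biotinylated H3K9 peptide and 20 uM SAM added; 2 h RT reaction. Monomethyl-H3K9 product detected by AlphaScreen with anti-H3K9me1 antibody, streptavidin donor and anti-rabbit IgG acceptor beads.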
BAZ2B inh = blocks human BAZ2B; AlphaScreen BAZ2B-H3K14Ac peptide displacement; Q9UIF8; hit rate 4.4% among 360,000; Potency, µM (titrated, usually from 114 µM), without a hit: at the top dose activity change, negative = inhibition, actives largely listed as inhibitors; note: potency is the fitted concentration of half-maximal effect; % is set by controls: 0 for no effect and ±100 for the full control effect; nearly all actives have a fitted effect of over 60% in size
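AlphaScreen luminescence quantifies BAZ2B engagement of H3K14Ac peptide; the protein and biotinylated peptide are both at 50 nM final, buffer PBS pH 7.4 with 0.01% Tween-20, all steps at room temperature.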
An asterisk follows results filed as active; [ ] = remark or other dose. Unless noted, calls come from the whole dose curve; as a rule, active = well fitted inhibition curve with a large enough effect; inconclusive = small, poorly fitted or top-dose-only effect; inactive = no such curve, though single readings can be large or run the other way.

For CC(C)(C)c1csc(NNC(=O)c2ccc(Br)cc2)n1 the results were JMJD2A Tudor -31.2%, PI5P4K alpha inh -12.6, HP1b chromo inh -7.0% and G9a block -34.5%.
Screening CC(C)=CCC/C(C)=C/CC/C(C)=C/CSCC(=O)O returned G9a block 33.3%[59 µM].
`CN(C)c1cc(-c2ccc(Cl)cc2Cl)oc(=O)c1Cl` gave JMJD2A Tudor -9.0%, L3MBTL1 inh -14.0%, PI5P4K alpha inh -1.3, HP1b chromo inh 17.5% and BAZ2B inh 89.1µM*.
CC(C)(C)c1ccc(/C=N/Nc2ccc(C(=O)O)cc2)cc1 was read as JMJD2A Tudor inconclusive, L3MBTL1 inh -4.7%, PI5P4K alpha inh 2.3, HP1b chromo inh -10.1%, G9a block 1.78µM* and BAZ2B inh -38.1%.
For O=C(/C=C/c1ccco1)N1CCN(c2ccc(F)cc2)CC1 the results were JMJD2A Tudor -21.6%, PI5P4K alpha inh -3.4, HP1b chromo inh -6.3%, G9a block inconclusive and BAZ2B inh -28.3%.
For CN1CCN(c2nc3c(=O)[nH]c(N)nc3n2C2OC(CO)C(O)C2O)CC1 (centres undefined) the results were JMJD2A Tudor -9.9% and HP1b chromo inh 26.8%.
`Cc1ccc(NC(=S)N/N=C/c2ccc([N+](=O)[O-])s2)cc1` gave JMJD2A Tudor 39.8µM*, L3MBTL1 inh inconclusive, PI5P4K alpha inh 4.5, HP1b chromo inh inconclusive, G9a block 39.8µM* and BAZ2B inh 14.1µM*.
`CCN(c1ccccc1)S(=O)(=O)c1ccc(OC)c(NC(=O)COc2ccc(C(C)=O)cc2)c1` gave JMJD2A Tudor -9.5%, L3MBTL1 inh 9.6%, PI5P4K alpha inh -2.2, HP1b chromo inh 15.8%, G9a block 56.2µM* and BAZ2B inh 5.7%.
`CCN1C(=O)/C(=C/c2ccc(C)s2)NC1=S` gave JMJD2A Tudor -25.5%, PI5P4K alpha inh -6.6, HP1b chromo inh 26.2%, G9a block 12.6µM* and BAZ2B inh -34.3%.
`COc1ccc(OCc2ccc(-c3nc(C#N)c(NCc4ccc(F)cc4)o3)o2)cc1` gave JMJD2A Tudor inconclusive, HP1b chromo inh -11.8%, G9a block 3.98µM* and BAZ2B inh inconclusive.
O=C1C=CC(=O)N1CCCCCCN1C(=O)C=CC1=O was read as JMJD2A Tudor 17.8µM*, L3MBTL1 inh -6.0%, PI5P4K alpha inh -58.4*, HP1b chromo inh inconclusive, G9a block 1.58µM* and BAZ2B inh -24.6%.
Screening O=C(c1ccccc1)c1nn(-c2ccccc2)c(=O)cc1C(F)(F)F returned JMJD2A Tudor -15.0%, L3MBTL1 inh -4.4%, PI5P4K alpha inh 5.8, HP1b chromo inh 17.8%, G9a block -14.6% and BAZ2B inh 89.1µM*.
C=CC1=C(C(=O)O)N2C(=O)C(NC(=O)Cc3ccccc3)C2SC1 (centres undefined) was read as JMJD2A Tudor 39.8µM*, HP1b chromo inh 79.4µM*, G9a block inconclusive and BAZ2B inh inconclusive.
Cc1c(C(=O)NN)nn(-c2ccc(F)cc2)c(=O)c1C#N was read as JMJD2A Tudor -11.2%, PI5P4K alpha inh -3.9, HP1b chromo inh 43.5%, G9a block -17.7% and BAZ2B inh -0.2%.
Screening O=C(CSc1ncccn1)NC(=O)Nc1ccc2c(c1)OCCO2 returned JMJD2A Tudor -1.0%, L3MBTL1 inh 1.0%, PI5P4K alpha inh 2.0, HP1b chromo inh 46.0%, G9a block 44.7µM* and BAZ2B inh -15.6%.
For Cn1cnnc1SCC(=O)N1CCN(C(=O)c2ccco2)CC1 the results were JMJD2A Tudor -7.6%, PI5P4K alpha inh -6.9, HP1b chromo inh 25.3%, G9a block 35.5µM* and BAZ2B inh -31.7%.
CN(C)CCCN(C(=O)CCOc1ccccc1)c1nc2ccc(F)cc2s1 was read as JMJD2A Tudor -24.1%, PI5P4K alpha inh -1.6, HP1b chromo inh 16.6% and G9a block 28.2µM*.
Screening S=C(Nc1ccccc1Cl)N1CCCCC1 returned JMJD2A Tudor -3.6%, L3MBTL1 inh 5.2%, PI5P4K alpha inh 6.9, HP1b chromo inh 30.4%, G9a block 8.8%[59 µM] and BAZ2B inh -1.3%.
`COc1ccc(OC)c(Nc2c3c(nc4ccccc24)CCC3)c1` gave JMJD2A Tudor inconclusive, PI5P4K alpha inh -0.1, HP1b chromo inh 7.8%, G9a block -3.6% and BAZ2B inh -29.4%.
N#Cc1nc(Nc2ccc(F)cc2)nc(NC2CCCC2)n1 was read as JMJD2A Tudor -20.5%.
`NCCC(=O)N1c2ccccc2Sc2ccccc21` gave JMJD2A Tudor -25.0%, L3MBTL1 inh -0.8%, PI5P4K alpha inh -0.3, HP1b chromo inh 20.3% and BAZ2B inh 2.6%.
For O=C(CSc1ncnc2sc3c(c12)CCC3)Nc1ccccc1C(=O)O the results were JMJD2A Tudor -14.0%, PI5P4K alpha inh -83.7*, HP1b chromo inh 3.2%, G9a block 11.8%[12.7 µM] and BAZ2B inh -13.6%.
For COc1cc(F)c(S(=O)(=O)N2CCN(S(=O)(=O)c3ccc4c(c3)OCCO4)CC2)c(F)c1 the results were JMJD2A Tudor -7.5%.
Screening CC(C)c1ccc(CNC(=O)C(=O)NCCCn2ccnc2)cc1 returned JMJD2A Tudor -27.3%, PI5P4K alpha inh 14.5, HP1b chromo inh 13.8%, G9a block -0.4%[59 µM] and BAZ2B inh 50.1µM*.
For COCC(=O)N1CCC2(CC1)CCN(c1ncccn1)CC2 the results were G9a block -7.8%[12.7 µM].
